Records with an inconclusive call do not appear. Unmarked numbers belong to inactive results. The source made the active and inactive calls. The call rests on the fitted dose curve; in most records, active means well fitted curve in the direction sought with a large enough effect; inconclusive means small, poorly fitted or top-dose-only effect, or effect the other way, or another doubt; inactive means no such curve, though single readings can be large or run the other way.
experiment: Secondary Assay for lipid storage modulators: HepG2 cell LDSA assay for probe SAR; settings: HepG2 lipid droplet BODIPY, laser-scanning cytometry, 18-24 h; series mostly up to 46.1 µM; activity, negative = less lipid: at the top concentration
From the text: NIH Molecular Libraries Probe Production Centers Network [MLPCN] NIH Chemical Genomics Center [NCGC] MLPCN Grant: 1 R03 MH085686-01 Assay Submitter (PI): Beller, Mathias; Max-Planck-Institut fur Biophysikalische Chemie NCGC Assay Overview: Storing lipids as a reservoir for energy or the anabolism of elementary metabolites is a common feature of probably all cells and is conserved from bacteria to humans. The universal cellular lipid storage organelle is the so-called lipid storage droplet (LD). Although ubiquitous, LDs share a simple structure composed of a hydrophobic core that harbors the storage lipids, which is shielded by a droplet-specific phospholipid monolayer to which proteins are attached. The current model of LD biogenesis involves an incorporation of the lipid core into the membrane leaflets of the endoplasmic reticulum (ER) followed by a subsequent budding-like maturation of a LD, which ultimately pinches off. Once released, LD volume can increase by localized lipogenesis or fusion of existing droplet. Storage lipids are re-mobilized enzymatically by lipase activity. Lipase regulation in the adipocyte is heavily studied and involves multiple components including catecholamine signaling, the LD-associated proteins Perilipin and comparative gene identification (CGI-58) and at least two lipases named hormone sensitive lipase (HSL) and adipocyte triglyceride lipase (ATGL). LD regulation outside of the adipocyte is poorly understood and only few components are known. However, there is an urgent need to learn more about ectopic fat depots as mislocalized storage of lipids, for example in the liver or muscle, is an eminent health problem associated with insulin resistance or the metabolic syndrome.
NCGC Assay Protocol Summary: The assay was performed with HepG2 cells, using an oleic acid feeding protocol similar to the S3 assay. We dispensed 4 uL of cells to give 700 cells/well into Greiner bio-one 1,536-well plates (black walled, clear bottom). Triacsin C (Sigma-Aldrich T-4540), an inhibitor of long-chain fatty acyl CoA synthetase that blocks synthesis of triglycerides, was used as a positive control for lipid under-storage using a final concentration of 20 uM. The orexin antagonist, SB408124 - previously identified to stimulate lipid over-storage, was used as a positive control for lipid over-storage using a final concentration of 20 uM. A total of 23 nL of compound solution of different concentrations were transferred to the assay plates using a Kalypsys pin tool equipped with a 1,536-pin array containing 10-nL slotted pins (FP1S10, 0.457-mm diameter, 50.8 mm long; V&P Scientific). One microliter of oleic acid was added (400 uM final concentration), and the plate was lidded with stainless steel rubber gasket lined lids containing pinholes. After 18-24 h incubation at […] and 95% humidity, 4 uL of the dyes BODIPY 493/503 (Molecular Probes) and the Cell Tracker Red CMTPX dye (Molecular Probes) were added to the wells to stain lipid droplets and enumerate cell number, respectively. Fluorescence was detected by excitation of the fluorophores with a 488-nm laser on an Acumen Explorer (TTP Lab Tech). The total intensity in channel 2 (500-530 nm) reflected lipid droplet accumulation. Cells were detected using channel 3 (575-640 nm) with 5-um width and 100-um depth filters. The ratio of the number of objects in PMT channel 2 over the number of objects in PMT channel 3 was also calculated. […]

SMILES	activity, negative = less lipid [%]	Potency
CCOc1ccc(CCNC(=O)c2ccc(Oc3ccccc3)cc2)cc1OCC	33.8	
CCC/C=C/C/C=C/C=C/C=N/NN=O		396 nM (active)
CCOc1ccc(CCNC(=O)c2ccccc2)cc1OCC	-5.19	
CCOC(=O)C1CCN(C(=O)C2(NC(=O)Nc3ccccc3Cl)CCCC2)CC1	32.5	
CCOc1ccc(CCNC(=O)c2ccc(C(=O)c3ccccc3)cc2)cc1OCC	15.6	
